This is part of a sample that, as a whole, favours compounds with a hit. Of some 83,000 tested, about 20% had one in any assay.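 Treatment: one concentration, 48 hours, 96-well format. Scoring: percent growth, with anything below 10 considered active.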 Activity calls are given as the source filed them.
Test system: HCC-2998 colon
Assay: NCI-60 one-dose screen, 48 h (100 = growth as untreated, 0 = no growth, -100 = all killed)
Conditions: 10 µM unless noted
Description: Growth inhibition of the HCC-2998 human tumor cell line is measured as a screen for anti-cancer activity. Cells are grown in 96 well plates and exposed to the test compound for 48 hours. Compounds are tested at a single concentration, which is 10^-5 M for most compounds. The reported endpoint is percent growth (GI% or GIPRCNT), where numbers from 0 - 100% represent growth inhibition, and numbers from -100% - 0 represent cell death. For example, a value of 40 represents 60% growth inhibition. A value of 0 means no net growth occurred over the course of the experiment. A value of -40 indicates 40% of cells at the beginning of the experiment died by the end of the experiment. A value of -100 means all cells are dead at the end of the experiment.
NCI-60 Human Tumor Cell Lines Screen was performed using the standard one-dose NCI protocol, which is described in more detail at https://dtp.cancer.gov/discovery_development/nci-60/default.htm.
Compounds with GIPRCNT values below 10 were considered active. Activity score was based on GIPRCNT using the following formula: […]
Score is 0 for GIPRCNT values of 100 or above, 50 for GIPRCNT values of 0, and 100 for GIPRCNT values of -100.

`Clc1nc(Cl)c2c3c(sc2n1)CCCC3` was tested. Which growth did it give?
The growth was 97.6% (inactive).

Which growth does the source give for `COc1cc2c(c(OC)c1OC)-c1ccc(N=NC(N)=S)c(=O)cc1[C@@H](NC(C)=O)CC2` here?
The growth was -13.6% (active).

How did the growth turn out when `COc1ccc(C(=O)c2sc3nc4c(c(C(F)(F)F)c3c2N)CN(C(C)=O)CC4)cc1OC` was run?
The growth was 94.9% (inactive).

`O=C1NC(=O)C(CC(=O)n2c(-c3ccccc3)nc3ccccc32)C(=O)N1` was tested. Which growth did it give?
The growth was 113% (inactive).

With `O=C(CO[N+](=O)[O-])Nc1ccc(C(=O)/C=C/c2ccc3c(c2)OCO3)cc1` as the compound, how does the growth read?
Its growth is 69.2% (inactive).

For `Nc1nc2c(c3ncccc13)C(c1cccc(Br)c1)Cc1ncccc1-2` (stereo not given), which growth is on record?
The growth was 25.4% (inactive).

How did the growth turn out when `C=C1C(=O)O[C@H]2[C@H]1CC/C(Cn1cc(Cc3c[nH]c4ccccc34)nn1)=C\CC[C@@]1(C)O[C@@H]21` was run?
Its growth is 61.5% (inactive).

`COc1cc(/C=N/N(C)C)ccc1O` was tested. Which growth did it give?
The growth was 107% (inactive).

How did the growth turn out when `O=C(Nc1ccc(Oc2ccc(F)cc2)c(Cl)c1)c1cccnc1` was run?
Its growth is 91.2% (inactive).

`CN[C@@]12CC3(C=CC(=O)C=C3)O[C@]1(Cc1ccc(OC)cc1)N(C)C(=O)N2` was tested. Which growth did it give?
The growth was 100% (inactive).

How did the growth turn out when `O=C(/C=C/c1ccc(Cl)cc1)/C=C/c1cc2ccccc2[nH]c1=O` was run?
The growth was 73% (inactive).

How did the growth turn out when `COc1cccc(-c2nc3sccn3c2-c2ccnc(NCCCNS(=O)(=O)c3ccccc3)c2)c1` was run?
The growth was 67.4% (inactive).

How did the growth turn out when `Nc1cc2ccncc2c2ccccc12` was run?
The growth was 83% (inactive).

How did the growth turn out when `NS(=O)(=O)c1ccc(Nc2nc3n[nH]c(Nc4ccccc4)c3c(=O)[nH]2)cc1` was run?
The growth was 112% (inactive).

Which growth does the source give for `CC(=O)/C(=C/c1cccc(Cl)c1)C(=O)c1ccccc1` here?
Its growth is 99.9% (inactive).

`O=C1Nc2ccccc2/C1=C/C(=N/c1nnc(-c2ccc(Cl)cc2)s1)c1ccccc1` was tested. Which growth did it give?
Its growth is 99.8% (inactive).

Which growth does the source give for `CN1CCN(Cc2ccc(NC(=O)c3[nH]ncc3Nc3ncnc4c3CCC4)cc2)CC1` here?
The growth was 13.1% (inactive).

How did the growth turn out when `CC(C)n1cc2c(N)ncnc2n1` was run?
Its growth is 122% (inactive).

Which growth does the source give for `O=C1c2cc3c(cc2-c2c1c1cc(F)c(F)cc1c(=O)n2C[C@H](O)CO)OCO3` here?
The growth was 10.7% (inactive).

How did the growth turn out when `O=C1c2ccccc2-c2nccc3cc(Cl)nc1c23` was run?
The growth was 101% (inactive).

For `COc1cc2c(cc1O)CCc1cc(O)cc(OC)c1-2`, which growth is on record?
The growth was 110% (inactive).

With `O=C(O)C(O)C(O)C(=O)O.[NH-]C1CCCCC1[NH-].[Pt+2]` (stereo not given) as the compound, how does the growth read?
Its growth is 104% (inactive).

For `NC1=CSC2=N/C(=C\c3ccc(Cl)cc3)C(=O)N12`, which growth is on record?
The growth was 90.2% (inactive).

How did the growth turn out when `CCOC(=O)C12CCCC1=CC(=O)CC2` (stereo not given) was run?
Its growth is 105% (inactive).

With `Nc1nc2ccc(-c3nc4ccc5[nH]ncc5c4c4c3CCC4)cc2s1` as the compound, how does the growth read?
Its growth is 50.9% (inactive).

Which growth does the source give for `Cc1sc2nc3[nH]/c(=C\c4ccc(Cl)cc4)c(=O)n3c(=O)c2c1C` here?
The growth was 107% (inactive).

For `Cc1ccc(N)cc1F`, which growth is on record?
Its growth is 106% (inactive).

For `COC(=S)SCN(CSC(=S)OC)c1ccc(Cl)cc1`, which growth is on record?
The growth was 100% (inactive).

For `Cn1c2ccccc2c2c3[nH]c(=O)[nH]c(=O)c3c3c4ccccc4n(C)c3c21`, which growth is on record?
Its growth is 73.9% (inactive).

For `O=C(CN1CCN(c2cc3c(cc2F)c(=O)c(C(=O)O)cn3C2CC2)CC1)Nc1cc(=O)[nH]c(=O)[nH]1`, which growth is on record?
The growth was 98.1% (inactive).

With `O=C(Nc1ccc(F)cc1)Nc1ccc(CCO)cc1` as the compound, how does the growth read?
The growth was 108% (inactive).

Which growth does the source give for `N=c1c2ccccc2nc2n1CCCCC2` here?
The growth was 106% (inactive).

For `NS(=O)(=O)c1ccc(-n2ncc3c(=O)[nH]c(CN4CCN(c5cc6c(cc5F)c(=O)c(C(=O)O)cn6C5CC5)CC4)nc32)cc1`, which growth is on record?
The growth was 93.9% (inactive).

`C#Cc1nc(Nc2cc(C)[nH]n2)c2ccccc2n1` was tested. Which growth did it give?
Its growth is -91% (active).

For `CCCCCCCCCC(=O)Oc1ccc(/C(=C(/C)Cc2cccc(OC)c2)c2ccc(OCCN(C)C)cc2)cc1`, which growth is on record?
Its growth is 100% (inactive).

With `O=C(N/N=C/c1ccc(O)cc1O)c1cccnc1` as the compound, how does the growth read?
The growth was 35.1% (inactive).

Which growth does the source give for `COc1cccc(/C=C\C(=O)c2ccccc2)c1` here?
The growth was 104% (inactive).

How did the growth turn out when `CC1=CC(=O)CC(C)(C)[C@@]1(O)/C=C/[C@@H](C)O` was run?
The growth was 94.7% (inactive).

Which growth does the source give for `CS(CCCCN=C=S)=NC(=O)c1c(F)c(F)c(F)c(F)c1F` (stereo not given) here?
Its growth is 104% (inactive).

For `COc1cc(C#N)cc(OC)c1OCCN(CCOc1c(OC)cc(C#N)cc1OC)S(=O)(=O)c1ccc(C)cc1`, which growth is on record?
The growth was 94.8% (inactive).

Source: PubChem BioAssay (NCI)
